According to PubChem BioAssay AID1851 (National Center for Advancing Translational Sciences (NCATS), 2009):
About 5,100 (32%) of roughly 16,000 compounds were called active. Inconclusive results (about 25%) are left out. This is one part of the list. Values without a mark were called inactive. The call rests on the fitted dose curve; in most records, active means well fitted curve in the direction sought with a large enough effect; inconclusive means small, poorly fitted or top-dose-only effect, or effect the other way; inactive means no such curve, though single readings can be large or run the other way.

target: Cytochrome P450 3A4 (Homo sapiens) (UniProt P08684); assay: Cytochrome panel assay with activity outcomes; conditions: recombinant CYP, pro-luciferin dealkylation, luminescence, p450-cyp3a4; series mostly up to 57.1 µM; activity, negative = inhibition: at the top concentration
On the % scale 0 is the no-effect control and ±100 the full control effect.

Cytochrome P450 3A4 (Homo sapiens), sequence (P08684 whole entry, looked up): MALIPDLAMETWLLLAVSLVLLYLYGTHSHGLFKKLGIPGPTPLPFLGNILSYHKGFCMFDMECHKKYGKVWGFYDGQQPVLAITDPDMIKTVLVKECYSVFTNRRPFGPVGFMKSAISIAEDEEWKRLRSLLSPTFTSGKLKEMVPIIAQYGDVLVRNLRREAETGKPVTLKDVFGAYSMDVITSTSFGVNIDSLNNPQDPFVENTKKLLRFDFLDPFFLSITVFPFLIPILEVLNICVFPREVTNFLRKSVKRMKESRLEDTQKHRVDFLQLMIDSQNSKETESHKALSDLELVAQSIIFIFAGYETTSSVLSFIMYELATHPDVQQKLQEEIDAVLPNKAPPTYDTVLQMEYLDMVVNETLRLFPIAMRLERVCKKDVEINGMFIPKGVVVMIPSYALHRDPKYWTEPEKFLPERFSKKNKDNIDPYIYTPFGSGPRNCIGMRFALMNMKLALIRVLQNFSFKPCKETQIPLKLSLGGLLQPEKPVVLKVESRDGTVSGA

**Q.** With Cc1ccc(C)c(NC(=S)N(CCc2nc3cc(C)c(C)cc3[nH]2)Cc2cccnc2)c1 as the compound, how does the AC50 read?
**A.** Its AC50 is 2.51 µM (active).

**Q.** With Cc1nonc1NC(=O)N1CCCC1 as the compound, how does the “activity, negative = inhibition” value read?
**A.** The value was 29.8%.

**Q.** Which “activity, negative = inhibition” value does the source give for Cc1cnc(CNc2ncnc3ccc(-c4ccccc4CN(C)C)cc23)cn1 here?
**A.** The value was -33.4%.

**Q.** COc1ccc(-n2c(=O)c(-c3cc(F)cc(F)c3)nc3cncnc32)cc1 was tested. Which AC50 did it give?
**A.** Its AC50 is 12.6 µM (active).

**Q.** How did the AC50 turn out when O=c1c(-c2cccs2)nc2cnc(N3CCNCC3)nc2n1-c1ccccc1 was run?
**A.** Its AC50 is 25.1 µM (active).

**Q.** CN(CC(=O)Nc1cccc2c1CCCC2)S(=O)(=O)c1ccc(Br)cc1 was tested. Which AC50 did it give?
**A.** The AC50 was 8.91 µM (active).

**Q.** Which AC50 does the source give for COC(=O)C1=C(C)NC(C)=C([N+](=O)[O-])[C@@H]1c1ccccc1C(F)(F)F here?
**A.** The AC50 was 12.6 µM (active).

**Q.** With O=C(CN1C(=O)C2C3C=CC(C3)C2C1=O)Nc1ccc(C(=O)O)cc1 (stereo unspecified) as the compound, how does the “activity, negative = inhibition” value read?
**A.** Its value is -10.2%.

**Q.** Which “activity, negative = inhibition” value does the source give for NCCC(=O)O here?
**A.** Its value is -12.8%.

**Q.** With COc1ccc(C2N=C(N)N=C(N)N2c2ccccc2OC)cc1OC (stereo unspecified) as the compound, how does the activity, negative = inhibition read?
**A.** The activity, negative = inhibition was -8.43% [at 2.29 µM].

**Q.** Which “activity, negative = inhibition” value does the source give for N[C@H](C(=O)O)c1ccc(C(=O)O)c(O)c1 here?
**A.** Its value is -8.41%.

**Q.** O=C(NCc1cccnc1)C1COc2ccccc2O1 (stereo unspecified) was tested. Which AC50 did it give?
**A.** The AC50 was 5.01 µM (active).

**Q.** For CC(C)=CCC1=C(OCC(=O)O)C(=O)c2ccccc2C1=O, which activity, negative = inhibition is on record?
**A.** The activity, negative = inhibition was -24.9% [at 11.4 µM].

**Q.** Which activity, negative = inhibition does the source give for COc1ccc(N2CCN(C(=N)/C(C(C)=O)=C(\C)O)CC2)cc1 here?
**A.** Its activity, negative = inhibition is -4.11% [at 2.29 µM].

**Q.** Cc1ccccc1-c1cc(NCc2cccnc2)ncn1 was tested. Which AC50 did it give?
**A.** The AC50 was 10 µM (active).

**Q.** COC(Cn1c(C)c(C(C)=O)c(C(C)=O)c1C)OC was tested. Which “activity, negative = inhibition” value did it give?
**A.** Its value is -5.99%.

**Q.** Which AC50 does the source give for CNc1ncncc1-c1ccccc1C(F)(F)F here?
**A.** Its AC50 is 0.794 µM (active).

**Q.** How did the “activity, negative = inhibition” value turn out when CCCSc1cc(N2CCCC2)nc(-c2ccccc2)n1 was run?
**A.** Its value is -13.5%.

**Q.** With CCOc1ccc(N(CC(=O)NCc2ccc(OC)cc2)S(=O)(=O)c2c(C)noc2C)cc1 as the compound, how does the AC50 read?
**A.** Its AC50 is 0.631 µM (active).

**Q.** For COc1ccc(CNc2ccnc(-c3cccc(NS(C)(=O)=O)c3)n2)c(OC)c1, which AC50 is on record?
**A.** The AC50 was 3.98 µM (active).

**Q.** For OCCN=C1CCCc2c1[nH]c1ccc(Br)cc21, which “activity, negative = inhibition” value is on record?
**A.** Its value is -11%.

**Q.** How did the AC50 turn out when Fc1cc2nc(-c3ccncc3)[nH]c2cc1F was run?
**A.** The AC50 was 1.41 µM (active).

**Q.** With N=C1[C@@H](O)[C@]2(I)c3ccccc3N3C(=N)[C@H](O)[C@@H]4c5ccccc5N1[C@@H]4[C@@H]32 as the compound, how does the activity, negative = inhibition read?
**A.** Its activity, negative = inhibition is -8.09% [at 11.4 µM].

**Q.** COc1cccc(NC(=S)N(CCc2nc3cc(C)c(C)cc3[nH]2)Cc2cccnc2)c1 was tested. Which AC50 did it give?
**A.** The AC50 was 2.51 µM (active).

**Q.** With O=C(Cc1ccc(Cl)cc1)NNC(=O)Nc1cccc2ccccc12 as the compound, how does the activity, negative = inhibition read?
**A.** Its activity, negative = inhibition is -12.3% [at 2.29 µM].

**Q.** With O=S(=O)(c1ccccc1)N1CCC2(CCCN(C(c3ccccc3)c3ccccc3)C2)CC1 as the compound, how does the AC50 read?
**A.** Its AC50 is 2 µM (active).
